Data as given in PubChem BioAssay AID1309 (The Scripps Research Institute Molecular Screening Center, 2008).
The campaign covered roughly 1,200 compounds. About 130 (11%) were called active. Cut-off read from the data, not from the text of the source: active = activation above about 120%; inactive = the rest. A selection follows.

experiment: NF-kB reporter activators in human cells, counter-screen for STAT3 activator project (AID 1309); conditions: NF-kappaB reporter activation, at 5.7 µM, hits give high values;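 note: reporter induced by TNF-alpha stimulation; 100% = median of stimulated DMSO wells and 0% = no signal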

Row | SMILES | activation (% of control)
1 | O=C(NCc1ccco1)c1cccn2c(=O)c3c4c(sc3nc12)CCCC4 | 106% (inactive)
2 | CSCCC(NC(=O)c1ccco1)C(=O)OCC(=O)Nc1ncc(Cl)c(C)c1Cl (stereo not given) | 97.1% (inactive)
3 | Oc1cccc(C2c3[nH]c4ccccc4c3CCN2Cc2cnn(-c3ccccc3)c2)c1 (stereo not given) | 105% (inactive)
4 | O=C1CCCN1CCCNc1ncnc2c1[nH]c1ccccc12 | 100% (inactive)
5 | Cc1ccc(Nc2nc(-c3sc(NC(=O)c4ccccc4)nc3C)cs2)cc1 | 102% (inactive)
6 | COc1ccc(C)cc1NC(=O)c1[nH]c(C)c(C(C)=O)c1C | 99.2% (inactive)
7 | CCOC(=O)C1CCN(c2ncnc3c2oc2ccc(Br)cc23)CC1 | 102% (inactive)
8 | COc1ccc(Cl)cc1NC(=O)c1oc(C)nc1C | 108% (inactive)
9 | O=C(C1CCN(S(=O)(=O)Cc2ccccc2)CC1)N1CCCc2ccccc21 | 108% (inactive)
10 | C=CCn1c(-c2ccccc2OCC)n[nH]c1=S | 115% (inactive)
11 | Cn1nc(-c2ccc(Cl)cc2)c2cc(C(=O)NCc3ccco3)sc21 | 104% (inactive)
12 | COc1ccccc1C1C2=C(COC2=O)Nc2cc3c(cc21)OCO3 (stereo not given) | 166% (active)
13 | Cc1ccc(OCc2nnc(SC3CCc4ccccc4C3=O)n2C)cc1 (stereo not given) | 111% (inactive)
14 | c1ccc(-c2cn3c(n2)CCc2ccc4cccnc4c2-3)cc1 | 106% (inactive)
15 | CCSc1nnc(-c2cc3c(s2)-c2ccccc2CC3)o1 | 118% (inactive)
16 | C/C(=N\NC(=O)CNc1cccc2ccccc12)c1ccc(Br)s1 | 103% (inactive)
17 | Cc1cccc(C(=O)N2CCc3c([nH]c4ccccc34)C2CC(C)C)n1 (stereo not given) | 110% (inactive)
18 | CSc1nc(N(C)NC(=O)c2cccc(C)c2)c2ccccc2n1 | 159% (active)
19 | CCCS(=O)(=O)Nc1c(C(=O)O)[nH]c2ccccc12 | 103% (inactive)
20 | Cc1ccc(C2=NN(C)c3nc4ccccc4n3C2)cc1 | 112% (inactive)
21 | Cc1csc2ncc(C(=O)N(Cc3ccccc3)c3ccccn3)c(=O)n12 | 103% (inactive)
22 | CCNCc1cc2cc(C)ccc2[nH]c1=O | 101% (inactive)
23 | COc1ccc(-c2c3c(=O)n(C)c(=O)n(C)c3cn2-c2cccc(OC)c2)cc1 | 103% (inactive)
24 | Cc1nc(N=C(N)N)nc2c(C)cccc12 | 110% (inactive)
25 | CCCCC(=O)Nc1nc(C)c(-c2csc(Nc3ccc(Cl)cc3)n2)s1 | 101% (inactive)

Row | SMILES | activation (% of control)
26 | COC(=O)c1[nH]c2cccc(C)c2c1NC(=O)CN1CCCc2ccccc21 | 96.7% (inactive)
27 | O=C(O)CSCc1nc2ccccc2s1 | 112% (inactive)
28 | CCOC(=O)c1c(-c2cccc(C)c2)csc1NC(=O)c1c(-c2ccccc2)noc1C | 71.3% (inactive)
29 | CCOc1ccc(C2c3[nH]c4ccccc4c3CCN2Cc2cn(CC)nc2C)cc1 (stereo not given) | 111% (inactive)
30 | COc1ccc(C2c3[nH]c4ccccc4c3CCN2CCCn2cccn2)cc1C (stereo not given) | 102% (inactive)
31 | CCOC(=O)N1CCN(CC(=O)Nc2cc(C)nn2-c2nc3ccccc3s2)CC1 | 106% (inactive)
32 | CC(=O)Nc1ccc(NC(=O)COc2ccccc2C(=O)Nc2cccc(Cl)c2Cl)cc1 | 102% (inactive)
33 | COc1ccccc1N1CCN(C(=O)c2cc3c(-c4ccc(Cl)cc4)nn(C)c3s2)CC1 | 101% (inactive)
34 | COc1cccc(NC(=S)C(C#N)=C2N(C)c3ccccc3N2C)c1 | 94.8% (inactive)
35 | OC(COc1ccc2ccccc2c1)CN1CCOCC1 (stereo not given) | 107% (inactive)
36 | CSc1nc2sc3c(c2c(=O)[nH]1)CCc1ccccc1-3 | 108% (inactive)
37 | COc1ccc(/C=N/Nc2ncnc3sc4c(c23)CCCC4)cc1O | 110% (inactive)
38 | Cc1ccc(-c2cc(C(=O)Nc3nn[nH]n3)c3ccccc3n2)c(C)c1 | 99.3% (inactive)
39 | O=C(Cc1c[nH]c2ccccc12)OCCOC(=O)Cc1c[nH]c2ccccc12 | 99.2% (inactive)
40 | COc1cc(NS(=O)(=O)c2ccc(N/C=C(\C=O)c3nc4cc(Cl)ccc4o3)cc2)nc(OC)n1 | 104% (inactive)
41 | Cc1cccc(N(CC(=O)N=Nc2c(O)[nH]c3ccccc23)S(C)(=O)=O)c1C | 103% (inactive)
42 | CN1C(=O)/C(=C\c2cc(Br)cs2)c2ccccc21 | 120% (inactive)
43 | CN1CCN(c2ccc([N+](=O)[O-])c(Sc3nc4ccccc4[nH]3)c2)CC1 | 102% (inactive)
44 | COc1ccc([N+](=O)[O-])cc1C1NN=C(c2cccc3ccccc23)S1 (stereo not given) | 114% (inactive)
45 | Oc1c(C=Nc2cccc3nsnc23)ccc2ccccc12 | 96.6% (inactive)
46 | O=c1[nH]c(CSc2ncc(-c3ccc(F)cc3)n2Cc2ccco2)nc2ccccc12 | 107% (inactive)
47 | C=CCCC(=O)Nc1nc(C)c(-c2csc(Nc3ccc(Cl)cc3)n2)s1 | 107% (inactive)
48 | COCCCNc1nc2c(-c3cccc(C(F)(F)F)c3)nnn2c2ccccc12 | 109% (inactive)
49 | COc1cccc(/C=C(/CC(=O)Nc2ccc(N3CCOCC3)cc2)c2nc3ccccc3s2)c1 | 114% (inactive)
50 | O=[N+]([O-])c1ccc(N2CCN(S(=O)(=O)c3ccc4ccccc4c3)CC2)cc1NCc1ccco1 | 105% (inactive)

Row | SMILES | activation (% of control)
51 | Cc1ccc(/C=N/NC(=O)COc2ccccc2-c2ccccc2)cc1 | 155% (active)
52 | Cc1ccc(NC(=O)c2cc([N+](=O)[O-])ccc2Cl)c(O)c1 | 107% (inactive)
53 | Cc1ccc(S(=O)(=O)Nc2nc3ccccc3nc2N2CCc3ccccc3C2)cc1 | 107% (inactive)
54 | N#Cc1c(C(F)(F)F)cc(-c2ccc(Cl)cc2)nc1SCC(=O)O | 107% (inactive)
55 | Cc1cccc(C(=O)Nc2nnc(Cc3c[nH]c4ccccc34)s2)c1 | 101% (inactive)
56 | CC(C)CNC(=O)COC(=O)/C=C/c1ccccc1[N+](=O)[O-] | 97.8% (inactive)
57 | CCOC(=O)CN(C)Cc1c[nH]c2ccccc12 | 105% (inactive)
58 | Cc1nc2ccccc2cc1O | 98% (inactive)
59 | COC(=O)c1[nH]c2ccccc2c1NS(=O)(=O)c1ccc(OC)cc1OC | 104% (inactive)
60 | Cn1cccc1C(=O)Nc1nccs1 | 111% (inactive)
61 | Cc1ccc(N=Nc2c(C)[nH]n(-c3ccccc3)c2=O)cc1 | 106% (inactive)
62 | N#Cc1ccccc1NC(=O)COc1c(Br)cc(Br)c2cccnc12 | 107% (inactive)
63 | Fc1ccc2nc(-c3ccccc3)nc(SCc3nnc(-c4ccccc4)o3)c2c1 | 106% (inactive)
64 | COC(=O)c1[nH]c2ccccc2c1NC(=O)CN1CCCc2ccccc21 | 106% (inactive)
65 | COc1ccc(NC(=O)ON=C2c3ccccc3-c3ccccc32)cc1 | 108% (inactive)
66 | COc1ccccc1-c1nnc(NC(=O)c2ccc3ncsc3c2)o1 | 127% (active)
67 | COc1cc(OC)cc(C(=O)N[C@H](C(=O)Nc2nc3ccccc3[nH]2)C(C)C)c1 | 138% (active)
68 | O=C(Nc1cc(C(F)(F)F)ccc1Cl)c1cc(C2CC2)on1 | 100% (inactive)
69 | NC(=O)CSc1c[nH]c2ccccc12 | 102% (inactive)
70 | COc1nc(N=C(N)N)nc2c(C)cccc12 | 109% (inactive)
71 | C/C(=N\c1nc2ccccc2n1C)c1cc(Cl)ccc1O | 99.6% (inactive)
72 | Oc1cccc2ccc(/C=C/c3ccc(Br)s3)nc12 | 122% (active)
73 | COc1ccccc1-c1nnc(SCC(=O)N2CC(C)CC(C)C2)o1 (stereo not given) | 101% (inactive)
74 | CCn1c(SCC(=O)N/N=C/C=C/c2ccccc2[N+](=O)[O-])nnc1-c1ccccc1 | 101% (inactive)
75 | O=C(O)CS/C(=C\c1ccc(F)cc1)c1nc2ccccc2s1 | 116% (inactive)
